Assay [1] in a line: resazurin metabolic signal in HepG2 cells – cell-based, resazurin fluorescence, 24 h, PK04 Diversity Set, profiling panel (AID 1172). Further: test concentration not given here. To be noted: HepG2 viability, higher = more signal. For orientation: The colour change of resazurin is a common sign of viable cells or microbes.
The nature of assay [2]: budding yeast growth changes without added modifier – OD600, strain BY4716, 24 h, basal condition, primary screen (AID 1173). To be noted: S. cerevisiae BY4716 growth, OD600, 24 h; higher = more signal, called active from +8 up or from −8 down.
Assay [3] in a line: viability profiling in MM1S myeloma cells – cell-based, resazurin fluorescence, basal, 24 h, PK04 Diversity Set, profiling panel (AID 1174). Further: test concentration not given here. The note with it: higher = more signal, called active from +8 up or from −8 down.
Assay [4] has as its target Dihydroorotate dehydrogenase (quinone), mitochondrial (Plasmodium falciparum (isolate 3D7)) (UniProt Q08210). As to the kind of experiment: inhibition of P. falciparum DHODH – biochemical, C-terminal His tag, absorbance 600 nm, primary screen (AID 1175).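 Further: recombinant parasite enzyme with a five histidine tag at its C terminus; test concentration not given here.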 To be noted: PfDHODH enzyme, DCIP absorbance 600 nm; higher = more signal, called active from +8 up or from −8 down.
Assay [5] can be described thus: inhibition of PAO1 biofilm formation – strain PAO1, LB-PBS medium, absorbance 600 nm, primary screen (AID 1176). Further: test concentration not given here. To be noted: P. aeruginosa PAO1 growth/biofilm, A600, 12 h; higher = more signal.
Assay [6] can be described thus: growth modulation of vineyard yeast isolate – strain RM11-1a, OD600, basal, 24 h, primary screen (AID 1177).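 Further: cultures grown under basal conditions with no added stressor; test concentration not given here.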 The note with it: S. cerevisiae RM11-1a growth, OD600, 24 h; higher = more signal, called active from +8 up or from −8 down.
Assay [7] is described as follows: growth of efflux-deficient E. coli DRC39 – strain DRC39, OD650, 24 h, E. coli filamentation inducers, primary screen (AID 1178).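 Further: growth measured as culture turbidity by optical density at 650 nm; test concentration not given here.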 The note with it: E. coli DRC39 acrAB, higher = more signal, called active from +8 up or from −8 down.
Assay [8] can be described thus: growth of efflux-deficient E. coli DRC39 – strain DRC39, OD650, 48 h, E. coli filamentation inducers, primary screen (AID 1179).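 Further: screen aims at cell division blockers that make cells filament.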 The note with it: E. coli DRC39 delta-acrAB growth, higher = more signal, called active from +8 up or from −8 down.
Assay [9] can be described thus: viability profiling in RPMI8226 myeloma cells – cell-based, resazurin fluorescence, basal, 24 h, PK04 Diversity Set, profiling panel (AID 1180).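 Further: RPMI8826 multiple myeloma cell line at 5000 cells per well; test concentration not given here.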 To be noted: higher = more signal.
Assay [10] deals with E3 ubiquitin-protein ligase XIAP (Homo sapiens) (UniProt P98170). Nature of the assay: small molecules binding XIAP protein – biophysical, small-molecule microarray, fluorescence 635 nm, primary screen (AID 1181).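 Further: score merges 667 nm emission and signal to noise over triplicate slides.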 The note with it: higher = more signal.
Chain of E3 ubiquitin-protein ligase XIAP (Homo sapiens) (P98170 whole entry, looked up): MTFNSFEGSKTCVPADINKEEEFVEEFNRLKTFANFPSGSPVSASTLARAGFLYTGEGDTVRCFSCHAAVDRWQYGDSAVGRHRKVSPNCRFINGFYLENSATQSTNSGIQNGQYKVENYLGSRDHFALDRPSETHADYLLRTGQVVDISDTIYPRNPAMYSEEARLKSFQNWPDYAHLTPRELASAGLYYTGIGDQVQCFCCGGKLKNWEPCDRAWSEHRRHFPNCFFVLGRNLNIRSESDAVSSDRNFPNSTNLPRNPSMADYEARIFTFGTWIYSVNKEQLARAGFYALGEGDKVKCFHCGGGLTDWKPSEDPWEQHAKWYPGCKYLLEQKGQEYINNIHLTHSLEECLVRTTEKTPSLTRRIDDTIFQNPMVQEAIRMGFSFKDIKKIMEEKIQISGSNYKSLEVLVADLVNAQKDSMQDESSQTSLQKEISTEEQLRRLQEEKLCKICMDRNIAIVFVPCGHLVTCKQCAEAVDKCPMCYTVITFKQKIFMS

The source made the active and inactive calls. Unless noted, how the calls were made is not given here.

Chain of Dihydroorotate dehydrogenase (quinone), mitochondrial (Plasmodium falciparum (isolate 3D7)) (Q08210 whole entry, looked up): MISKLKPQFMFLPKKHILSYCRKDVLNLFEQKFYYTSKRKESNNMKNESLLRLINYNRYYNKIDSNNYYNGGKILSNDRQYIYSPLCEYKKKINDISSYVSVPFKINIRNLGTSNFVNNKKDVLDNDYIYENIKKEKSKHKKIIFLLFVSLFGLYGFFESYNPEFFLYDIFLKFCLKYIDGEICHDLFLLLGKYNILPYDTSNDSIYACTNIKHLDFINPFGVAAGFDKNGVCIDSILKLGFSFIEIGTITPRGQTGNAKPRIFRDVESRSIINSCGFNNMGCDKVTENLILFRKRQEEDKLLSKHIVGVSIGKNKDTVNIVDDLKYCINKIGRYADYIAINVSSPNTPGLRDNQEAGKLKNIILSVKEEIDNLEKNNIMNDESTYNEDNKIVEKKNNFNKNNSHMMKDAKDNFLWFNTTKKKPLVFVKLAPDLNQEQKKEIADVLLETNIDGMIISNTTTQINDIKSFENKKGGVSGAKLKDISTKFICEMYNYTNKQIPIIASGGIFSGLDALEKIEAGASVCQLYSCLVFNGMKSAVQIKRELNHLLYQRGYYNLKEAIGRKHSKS

`O=C(CS)NCCCCCCNC(=O)[C@H]1C[C@H]2C(=O)N[C@@H](Cc3ccccc3)C(=O)N2[C@H]1c1ccc(O)cc1`: the z-score in [1] was 0.504; in [2] it was 0.588 (inactive); in [3], -0.619 (inactive); in assay [5], 0.836 (inactive); in assay [6], 0.252 (inactive); in assay [7] it was 0.0577 (inactive). The z-score in [8] was -0.983 (inactive); in assay [9], 0.158. Also, the values for the composite z-score in assay [4] and in assay [10] were -0.0269 (inactive) and -0.166, respectively.
On to `CN1C(=O)C2C=CC(C(O)c3cccc(O)c3)N(Nc3ccccc3)C2C1=O` (stereo not given), for which the z-score in assay [1] was 0.0748; in assay [2] it was 0.655 (inactive); in assay [3] it was -0.462 (inactive); in assay [5] it was -0.159 (inactive); in assay [6] it was 0.837 (inactive); in assay [7], -1.32 (inactive). Moreover, the z-score in assay [8] is -0.17 (inactive); in [9] it was -2.48. In addition, the composite z-score was 0.613 (inactive) in assay [4] and -0.0812 in [10].
Consider `CC(c1ccccc1)C(O)C1C=CC2C(=O)N(c3ccccc3)C(=O)C2N1Nc1ccc([N+](=O)[O-])cc1` (stereo not given), for which the z-score was 0.796 in assay [1]; 0.326 (inactive) in [2]; 0.831 (inactive) in [3]; 0.449 (inactive) in assay [5]; 0.399 (inactive) in [6]; -0.821 (inactive) in assay [7]. Also, the z-score was 0.434 (inactive) in assay [8] and 0.538 in assay [9]. For the same molecule, the composite z-score in assay [4] is 0.101 (inactive); in assay [10], -0.334.
Take `CC(C)(C)OC(=O)CC[C@]1(C(=O)NCC(O)CO)N=C(c2ccc(OCCCO)cc2)O[C@H]1c1ccccc1` (stereo not given in full): the z-score in assay [1] is 0.309; in assay [2], -1.84 (inactive); in assay [3] it was 1.04 (inactive); in assay [5], 0.882 (inactive); in [6], -0.87 (inactive); in assay [7] it was 1.41 (inactive). The z-score in [8] is 0.419 (inactive); in [9], 0.949. In addition, the values for the composite z-score in assay [4] and in assay [10] were -1.89 (inactive) and -0.0203, respectively.
With `O=C1OCCC/C=C\[C@H]2OC34C=CCN(CCN5CCOCC5)C(=O)[C@H]3N(CCCCCCO)C(=O)[C@@H]4C12` (stereo not given in full), the z-score in [1] is 0.287; in [2], -0.549 (inactive); in [3], 0.828 (inactive); in [5] it was 0.0251 (inactive); in assay [6], -1.06 (inactive); in [7], 0.251 (inactive). Besides, the z-score was 0.547 (inactive) in assay [8] and 0.56 in assay [9]. In addition, the composite z-score was -1.38 (inactive) in assay [4] and 0.122 in [10].
Take `COC(=O)C(CC#Cc1ccc2c(c1)[C@]1(C(=O)N2)[C@H](C(=O)N2CCN(c3ncccn3)CC2)[C@H]2C(=O)O[C@H](c3ccccc3)[C@H](c3ccccc3)N2[C@@H]1c1ccc(OCCO)cc1)C(=O)OC`: the z-score in assay [1] was -0.589; in assay [2], 1.78 (inactive); in assay [3], -1.45 (inactive); in assay [5], 3.59 (inactive); in [6] it was 3.84 (inactive); in assay [7], 0.475 (inactive). Further, the z-score in assay [8] is 1.05 (inactive); in assay [9], -0.126. For the same molecule, the composite z-score in [4] is -8.4 (active); in assay [10], -0.039.
In the case of `COCCOC(=O)N1C(=O)[C@@]2(c3cc(C#CCC(C(=O)OC)C(=O)OC)ccc31)[C@H](C(=O)N1CCc3cc(OC)c(OC)cc3C1)[C@H]1C(=O)O[C@H](c3ccccc3)[C@H](c3ccccc3)N1[C@@H]2c1ccc(OCCO)cc1`, the z-score is -0.679 in assay [1]; 1.63 (inactive) in [2]; -0.348 (inactive) in assay [3]; 2.39 (inactive) in assay [5]; 2.8 (inactive) in assay [6]; -0.132 (inactive) in assay [7]. The z-score in assay [8] was 0.325 (inactive); in assay [9], 0.847. Moreover, the composite z-score is -1.34 (inactive) in assay [4] and -0.332 in [10].
Consider `O=C(N1CCCCC1)[C@@]1(CCS(=O)(=O)c2ccccc2)COC(c2ccc(OCCCO)cc2)=N1`, for which the z-score in assay [1] is -0.27; in assay [2], -0.22 (inactive); in assay [3], -1.52 (inactive); in assay [5], 0.258 (inactive); in assay [6] it was -0.008 (inactive); in assay [7], 0.196 (inactive). Further, the results for the z-score in assay [8] and in [9] were 0.21 (inactive) and -0.675, respectively. Further, the composite z-score is -0.0606 (inactive) in assay [4] and 0.0942 in [10].
Regarding `COC(=O)[C@@]1(Cc2ccc(F)cc2)[C@H]2c3cc(C(=O)N4CCCC4)n(CCN4CNCC4=O)c3C[C@H]2CN1C(=O)c1ccccc1`, the z-score in [1] was 0.424; in assay [2] it was 1.39 (inactive); in assay [3], -0.758 (inactive); in [5] it was 0.976 (inactive); in [6] it was 0.76 (inactive); in [7], 0.264 (inactive). In addition, the z-score in [8] was -1.03 (inactive); in assay [9] it was -0.628. Further, the composite z-score in [4] is -0.421 (inactive); in assay [10] it was 0.253.
For `C=C(COC)/C(=C/C[C@H](OC(C)=O)c1ccc(OCCO)cc1)c1cc(C(=O)OC)ccc1OC`, the z-score in assay [1] is 1.26; in assay [2], 0.147 (inactive); in [3], 0.901 (inactive); in [5], 0.838 (inactive); in [6], -0.957 (inactive); in assay [7], 1.94 (inactive). Moreover, the z-score is 1.37 (inactive) in assay [8] and 1.46 in assay [9]. In addition, the composite z-score is -2.16 (inactive) in assay [4] and -0.345 in [10].
Take `C=C(/C(=C/C[C@H](OC(C)=O)c1cccc(OCCO)c1)c1cnc2ccccc2c1)C(C)C`: the z-score is -0.196 in assay [1]; 0.644 (inactive) in assay [2]; -0.0992 (inactive) in [3]; -0.0099 (inactive) in [5]; 1.51 (inactive) in [6]; 0.636 (inactive) in assay [7]. The z-score in [8] is 0.363 (inactive); in [9], 0.573. Besides, the values for the composite z-score in assay [4] and in assay [10] were -5.52 (inactive) and -0.0773, respectively.
Turning to `CC(CO)N1C(=O)[C@@H]2[C@H]3C(=O)OCC=C[C@H]3OC23C=CCN(Cc2ccccc2)C(=O)[C@@H]13` (stereo not given in full), the z-score in [1] was 1.44; in [2] it was -0.319 (inactive); in [3] it was 1.01 (inactive); in [5] it was 0.745 (inactive); in assay [6] it was -1.21 (inactive); in [7], 0.518 (inactive). Further, the z-score in assay [8] is 0.075 (inactive); in [9], 1.28. Further, the composite z-score in [4] is -1.07 (inactive); in assay [10], 0.184.

For the origin of these results see PubChem BioAssay.
